Screening results: PubChem, National Center for Advancing Translational Sciences (NCATS)
An excerpt weighted towards active compounds, which were near 12% of everything screened.
HCV inh = inhibitors of hepatitis C virus infection; Huh7.5.1 HCVcc-Cre infection, luciferase reporter, 44 h; Potency, µM (top dose mostly 41.8 µM), usual class: inhibitors; 3.4% of 340,000 active; AID 651820
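Compounds are dispensed onto cells plated 4 h earlier at 1,000 per well, with HCVcc-Cre virus (about 0.5 moi) added next. Following 44 h of culture, luminescent signal is measured for 15 sec after 15 min with substrate at room temperature.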
Pf growth 48h = P. falciparum growth inhibition at 48 hours (one generation). P. falciparum luciferase growth in erythrocytes, 48 h. Potency, µM (top dose mostly 28.7 µM), hits mostly inhibitors. 5.9% of 310,000 active. AID 504832
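Compounds are pin-transferred into medium, infected erythrocytes (2% hematocrit, 0.1% parasitemia final) are added, and plates sit one parasite generation at 37 C in 5% CO2. Detection reagent is then added and luminescence measured.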
NS1 function inh = inhibitors of influenza NS1 protein function; Potency, µM (doses to about 46.1 µM); 0.4% of 270,000 active; calls by dose curve; further: actives are rising curves; nearly all actives have a fitted effect of over 50% in size
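A cell-based growth assay was used: compounds that relieve NS1-induced slow growth of budding yeast raise OD600. Assay medium was yeast nitrogen base with ammonium sulphate and -URA supplement, pH 6.0, with 2% galactose.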
SARS PLP yeast = inhibitors of SARS-CoV papain-like protease in yeast; S. cerevisiae expressing SARS-CoV PLpro, growth rescue; Potency, µM (top dose mostly 32.9 µM), actives largely listed as activators; 0.19% of 330,000 active; AID 485353; calls by dose curve; further: nearly all actives have a fitted effect of over 55% in size
AMA1-RON2 inh = disrupts binding of P. falciparum AMA1 to RON2. 0.2% of 360,000 active. AlphaScreen AMA1-biotinylated RON2 peptide binding. Potency, µM (series often up to 58.2 µM), most hits filed as inhibitors; further: nearly all actives have a fitted effect of over 45% in size
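AMA1 (3D7) with his tag at 25 nM final met compounds first, then biotinylated RON2 peptide at 25 nM; detection used donor plus acceptor beads, 10 µg/mL apiece, read by AlphaScreen after 30 min at room temperature.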
Pf growth 96h = P. falciparum growth inhibition at 96 hours | 6.9% of 320,000 active | P. falciparum luciferase reporter growth, 96 h | AID 504834 | Potency, µM (series often up to 28.7 µM), hits mostly inhibitors
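Erythrocytes infected with luciferase-expressing P. falciparum were dispensed at 2% hematocrit and 0.05% parasitemia (final), then incubated with compounds 96 hours at 37 C in 5% CO2. Luminescence after detection reagent addition reported growth.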
Of the large screens only hits and unclear results are named; the others gave an inactive call. Unless noted, the call rests on the fitted dose curve; in most records, active means well fitted curve in the direction sought with a large enough effect; inconclusive means small, poorly fitted or top-dose-only effect, or another doubt; inactive means no such curve, though single readings can be large; an effect the other way counts as inactive or inconclusive.

CCc1ccc(N(C)S(=O)(=O)c2ccc3[nH]cc(C(=O)NCCN4CCOCC4)c(=O)c3c2)cc1	Pf growth 96h inconclusive (no result: Pf growth 48h)
CC(=O)Nc1nc2c(ncn2COCCOC(C)=O)c(=O)[nH]1	Pf growth 96h 13.1µM (no result: AMA1-RON2 inh)
Cc1cc(N(C)C)ccc1N=Nc1ccc2ncccc2c1	HCV inh inconclusive, AMA1-RON2 inh 11µM, Pf growth 96h inconclusive
Cc1nn(-c2ccc(C(F)(F)F)cn2)c(C)c1Oc1ccccc1O	Pf growth 96h 8.3µM (no result: Pf growth 48h)
Cc1ccc(CNC(=O)C2CCC(CNS(=O)(=O)c3cccs3)CC2)cc1 (configuration not stated)	none
Cc1ccc(-c2cc(C(=O)O)c3cc(Br)ccc3n2)o1	none
CCN1CCN(c2c(Cl)cccc2NC(=O)c2cc3ccccc3o2)CC1	HCV inh inconclusive (no result: Pf growth 48h, NS1 function inh, SARS PLP yeast, Pf growth 96h)
CNCC(=O)N(CC(C)C)c1c(N)n(CC(C)C)c(=O)[nH]c1=O	none
Nc1ccc2c(c1)C(=O)c1ccc(Cl)cc1-2	HCV inh inconclusive (no result: Pf growth 48h, NS1 function inh, SARS PLP yeast, Pf growth 96h)
O=C(CCn1cnnn1)N1CCCC(Nc2ccc(F)c(F)c2)C1 (configuration not stated)	none
CC(=O)Nc1cccc(-c2csc(Nc3cc(C)ccn3)n2)c1	HCV inh inconclusive
CC(Sc1nc(-c2ccccc2)nc2c1COC(C)(C)C2)C(=O)N1CCOCC1 (configuration not stated)	Pf growth 96h 8.3µM (no result: Pf growth 48h)
CC[C@H](C)C(=O)O[C@H]1CCC=C2C=C[C@H](C)[C@H](CC[C@@H]3C[C@@H](O)CC(=O)O3)[C@H]21	HCV inh 0.56µM, Pf growth 48h inconclusive (no result: NS1 function inh)
CCn1cc(C(=O)NCC(OC)OC)c(=O)c2cc(S(=O)(=O)N3CCC(C)CC3)ccc21	Pf growth 96h inconclusive
Oc1ccc(-c2csc(Nc3ncccn3)n2)cc1	Pf growth 96h 4.15µM
COc1ccc(Cc2nnc(NC(=O)c3ccccc3[N+](=O)[O-])s2)cc1	none
Cc1ccc(CNC(=O)Cc2noc3ccccc23)cc1	none
CCC(C)(C#CCN1CCCCC1)OCCC#N (configuration not stated)	Pf growth 96h inconclusive
COc1ccccc1N1CCN(CCCNC(=O)Nc2ccccc2)CC1	Pf growth 48h 12µM, Pf growth 96h inconclusive
CCC1Sc2ccc(S(=O)(=O)CCC(=O)NCc3ccco3)cc2NC1=O (configuration not stated)	none
Cc1nnc(SCc2cc(=O)oc3cc(O)ccc23)n1Cc1ccccc1	Pf growth 48h inconclusive, Pf growth 96h 2.1µM
COc1cccc(N2C(=O)C3CCCN3C2=S)c1 (configuration not stated)	HCV inh inconclusive, AMA1-RON2 inh inconclusive, Pf growth 96h inconclusive
CCOC(=O)Cn1nnnc1CN(Cc1ccccc1)Cc1cc2cc(CC)ccc2[nH]c1=O	Pf growth 96h 12µM
CC(C)OCCCn1c(=O)c2ccccc2n2c(CCC(=O)NC3CCN(Cc4ccccc4)CC3)nnc12	HCV inh inconclusive, Pf growth 48h inconclusive, Pf growth 96h 15µM
Cc1cccc(C)c1NC(=O)CSCc1cccc(CSCC(=O)Nc2c(C)cccc2C)n1	Pf growth 96h 5.2µM (no result: Pf growth 48h)
N/C(=N\N=C/c1ccc(Br)cc1)N/N=C\c1ccc(Br)cc1	HCV inh inconclusive, Pf growth 48h inconclusive
CC(C(=O)NC(=O)NC1CCCCC1)N1CCN(c2ccc(O)cc2)CC1 (configuration not stated)	Pf growth 48h inconclusive, Pf growth 96h 17µM (no result: NS1 function inh)
CCOC(=O)CCSc1nc(N2CCOCC2)c2c(c1C#N)CC(C)(C)OC2	Pf growth 48h 4.7µM
COCCCNC(=O)c1csc([C@@H]2O[C@H](CO)[C@H](O)[C@H](O)[C@H]2O)n1	none (no result: HCV inh, Pf growth 48h, NS1 function inh, SARS PLP yeast, Pf growth 96h)
CN(C)S(=O)(=O)c1ccc(Cl)c(NC(=O)COC(=O)c2ccc3c(c2)NC(=O)CS3)c1	Pf growth 48h inconclusive, Pf growth 96h inconclusive
O=C(Nc1nc2ccc(F)cc2s1)c1ccc([N+](=O)[O-])o1	none (no result: HCV inh, Pf growth 48h, NS1 function inh, SARS PLP yeast, Pf growth 96h)
CC(C)OCCCn1c(=O)c2ccccc2n2c(CCC(=O)O)nnc12	Pf growth 96h 1.7µM (no result: Pf growth 48h)
CC(NC(=O)CCn1nc(-c2ccc(Cl)cc2)ccc1=O)c1ccccc1 (configuration not stated)	Pf growth 96h inconclusive (no result: NS1 function inh)
COc1ccc(/C(N)=N/OC(=O)/C=C/c2ccccc2)cc1	Pf growth 48h inconclusive (no result: NS1 function inh)
CCC(C(=O)NCCCN1CCN(C)CC1)n1nc(C)n2c(cc3occc32)c1=O (configuration not stated)	none
O=C(c1ccccc1S(=O)(=O)NCc1ccccc1)N1CCCC1	NS1 function inh inconclusive, Pf growth 96h 14.7µM (no result: Pf growth 48h)
Cn1ccsc1=NC(=O)c1ccc(S(C)(=O)=O)c([N+](=O)[O-])c1	HCV inh 10µM
COc1cc2c(cc1OC)C(C(=O)O)C(c1ccc(C)o1)N(C)C2=O (configuration not stated)	Pf growth 96h 13.1µM
CCO[C@@H]1OC(C(=O)N2CCN(Cc3ccccc3)CC2)=C[C@H](c2coc3ccccc3c2=O)[C@H]1CCCO	HCV inh inconclusive, Pf growth 48h inconclusive, Pf growth 96h 5.2µM
COc1cccc(-c2cc(NC(C)=O)c3ncc(-c4ccc(OC)c(OC)c4)n3c2)c1	none (no result: HCV inh, Pf growth 48h, NS1 function inh, SARS PLP yeast, Pf growth 96h)
COc1cc(CN2CCNCC2)cc(OC)c1OC	NS1 function inh inconclusive
COC(=O)C1=C(C(=O)OC)[C@@H]2N(C)c3ccc(OC)cc3[C@@]23C[C@@H](C(=O)OC)N(S(=O)(=O)c2ccc(OC)cc2)C3=N1	HCV inh inconclusive, Pf growth 48h 9.3µM, Pf growth 96h inconclusive
COC(=O)c1[nH]c2ccccc2c1NC(=O)c1ccccc1F	HCV inh 13µM
CCO[C@@H]1OC(C(=O)N2CCCCCCC2)=C[C@H](c2csc3ccccc23)[C@H]1CCCO	Pf growth 48h 8.3µM, Pf growth 96h inconclusive
COc1cccc(CNC(=O)CCCn2c(=S)[nH]c3cc4c(cc3c2=O)OCO4)c1	HCV inh inconclusive, Pf growth 48h inconclusive
O=C(Cc1ccccc1)NNC(=O)c1ccccc1C(=O)O	none
COc1cccc(C(C(=O)Nc2ccc(F)cc2)N(C(=O)Cn2nnc3ccccc32)C2CC2)c1 (configuration not stated)	Pf growth 48h inconclusive, NS1 function inh inconclusive, Pf growth 96h 10.4µM
O=C1[C@@H]2[C@@H]3C[C@@H]([C@H]4ON=C(c5ccc(Cl)cc5)[C@@H]34)[C@@H]2C(=O)N1C1CCCCC1	HCV inh inconclusive, Pf growth 96h 10µM
CCOC(=O)c1cc(NC(=O)c2ccccc2)c(=O)n2c1oc1ccccc12	none (no result: NS1 function inh)
CCOC(=O)c1[nH]c(C)c(C(=O)NCCc2ccc(OC)cc2)c1C	Pf growth 48h inconclusive, Pf growth 96h 4.65µM
CCCCOc1ccc(NC(=O)CN2CCN(C(=O)OCC)CC2)cc1	Pf growth 48h 9.3µM, Pf growth 96h inconclusive
CCN1C(=O)[C@H]2[C@@H](c3ccc(-c4ccc(C(C)=O)cc4)cc3)N3CCCC[C@@]3(C(=O)OC)[C@H]2C1=O	Pf growth 48h inconclusive, Pf growth 96h 12µM (no result: NS1 function inh)
Cc1ccc(-n2nc(C)c(NC(=O)CCl)c2C)cc1C	HCV inh 3.5µM, Pf growth 48h 4.1µM
